Source: PubChem BioAssay
TLR4-MyD88 BLA – blocks binding of human TLR4 to MyD88; O00206+Q99836; HeLa CL3-4 TLR4/MyD88 BLA complementation, FRET ratio; inhibition, % at 8.4 µM; actives 0.18% (n = 200,000); in the data active = inhibition above about 25%;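 note: 0% = vehicle and 100% = reference inhibitor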
TMEM16A inh – inhibitors of mouse TMEM16A calcium-activated chloride channel; Q8BHY3; actives 1.2% (n = 310,000); HEK293 TMEM16A/YFP iodide influx fluorescence, ionomycin; normalized B-score (activity score, 25-100; higher = stronger inhibition) at 10 µM;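 active = ratio plate-corrected score three or more library SD toward inhibition, starting fluorescence score within five deviations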;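 note: score derived from kinetic fluorescence span divided by baseline fluorescence per well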
TLR9-MyD88 block – blocks human TLR9 binding to MyD88; actives 0.21% (n = 340,000); AID 504734; inhibition, % at 4.98 µM; CHO BLA complementation TLR9-MyD88, CCF4 FRET ratio; Q9NR96+Q99836;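 active = inhibition above the mean over all tested compounds plus 3 SD, cut at about 21% in these data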;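 note: 0% = DMSO only wells and 100% = clavulanate BLA inhibitor control wells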
TMEM16A act – mouse TMEM16A channel activation, primary screen; HEK293 TMEM16A/YFP-H148Q/I152L, iodide quench fluorescence; hits give low values; B-score at 10 µM; actives 0.3% (n = 340,000); Q8BHY3;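 active = fluorescence-ratio B-score plate-corrected deviation score at least 3 library SD below zero, with starting fluorescence score within 5 deviations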;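 note: channel opened by trigger with iodide after compound preincubation; score built on the fluorescence ratio of max minus min over baseline; more negative score means more quench and so TMEM16A activation or potentiation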
NOD2 RIPK2 PPI – NOD2-RIPK2 protein interaction inhibition. CHO BLA complementation NOD2-RIPK2, CCF4 ratio. AID 624267. actives 0.38% (n = 360,000). inhibition, % at 4.98 µM. O43353; in the data active = inhibition above about 21%;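 note: 0% = vehicle only and 100% = reference blocker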
GRK2 inh – blocks RNA aptamer binding to human GRK2; P25098; bead flow cytometry, FAM-aptamer displacement from GRK2; inhibition of aptamer binding, % at 10 µM; actives 0.59% (n = 330,000); AID 488847;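 active = inhibition of aptamer binding above 40%, roughly 3 SD of noise, on plates passing a quality check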;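 note: median bead fluorescence of bound FAM aptamer so fluorescent compounds give negative values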
Target sequence (P25098 whole entry, looked up): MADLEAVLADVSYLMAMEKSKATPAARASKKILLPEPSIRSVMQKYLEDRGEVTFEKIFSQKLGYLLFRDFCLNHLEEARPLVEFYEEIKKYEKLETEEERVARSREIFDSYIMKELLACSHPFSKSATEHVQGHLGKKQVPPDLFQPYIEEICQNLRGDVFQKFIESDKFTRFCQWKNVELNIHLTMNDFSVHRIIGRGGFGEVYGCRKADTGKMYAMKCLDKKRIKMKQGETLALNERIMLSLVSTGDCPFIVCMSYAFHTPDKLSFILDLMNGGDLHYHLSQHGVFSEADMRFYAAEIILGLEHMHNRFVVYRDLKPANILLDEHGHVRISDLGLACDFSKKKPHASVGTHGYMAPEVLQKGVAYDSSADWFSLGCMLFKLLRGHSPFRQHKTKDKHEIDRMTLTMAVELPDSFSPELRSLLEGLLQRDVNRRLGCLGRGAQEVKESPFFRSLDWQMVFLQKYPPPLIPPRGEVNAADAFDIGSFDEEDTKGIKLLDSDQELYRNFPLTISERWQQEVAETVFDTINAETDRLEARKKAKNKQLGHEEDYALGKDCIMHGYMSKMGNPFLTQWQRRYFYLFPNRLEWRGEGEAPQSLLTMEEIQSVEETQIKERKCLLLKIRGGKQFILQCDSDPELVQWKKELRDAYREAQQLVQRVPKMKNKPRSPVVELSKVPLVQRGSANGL
TLR9-MyD88 conf – confirmation of human TLR9-MyD88 binding inhibitors. shares compounds with TLR9-MyD88 block. CHO TLR9/MyD88 BLA complementation, CCF4 FRET ratio. inhibition, % at 4.98 µM. actives 51% (n = 680). AID 540250;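 active = mean inhibition across three repeats above about 21% taken from the earlier screen, limit read from the data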;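 note: blue over green emission ratio reports constitutive TLR9 MyD88 association via BLA complementation; 0% = DMSO vehicle wells and 100% = clavulanate BLA inhibitor wells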
BLA counter-1 – counter-screen for TLR9-MyD88 inhibitors: non-selective beta-lactamase inhibitors. shares compounds with TLR9-MyD88 block. actives 7% (n = 680). AID 540251. CHO-BLA cells, CCF4 FRET ratio, BLA reporter. inhibition, % at 4.98 µM;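 active = mean inhibition above a 50% cutoff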;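 note: counterscreen of TLR9-MyD88 hits on CMV-driven BLA in CHO-K1 cells; 0% = DMSO alone and 100% = clavulanate blocking BLA; higher means less blue over green ratio so more BLA blockade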
TLR9 CHO cytotox – CHO cell toxicity counter-screen for TLR9-MyD88 inhibitors; shares compounds with TLR9-MyD88 block; TLR9-MyD88 CHO cells cytotoxicity, luminescence; inhibition, % at 4.98 µM; actives 39% (n = 680); AID 588336; in the data active = inhibition above about 11%
NOD2-RIPK2 conf – confirmation of human NOD2-RIPK2 interaction inhibitors; inhibition, % at 4.98 µM; actives 70% (n = 1,200); shares compounds with NOD2 RIPK2 PPI; CHO cells, NOD2-RIPK2 BLA complementation, CCF4 FRET; AID 624370;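 active = mean inhibition across replicates above a set limit taken from the earlier primary screen, cut at about 21% in these data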;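 note: 0% = DMSO-only wells and the high end = clavulanate BLA-blocked wells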
BLA counter-2 – counter-screen for NOD2-RIPK2 interaction inhibitors: BLA reporter | shares compounds with NOD2 RIPK2 PPI | AID 624371 | actives 57% (n = 1,200) | inhibition, % at 4.98 µM | CHO BLA reporter, CCF4 FRET ratio, counterscreen;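 active = mean inhibition above the low-control mean inhibition plus three low-control SD, cut at about 11% in these data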;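 note: 0% = DMSO only wells and 100% = clavulanate high control wells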
The depositor's hits bear a star; i = inactive; nt = no result given. Rows were chosen to be rich in hits. Some 2.2% of all compounds tested hit in one or more screens of this group.

SMILES	TLR4-MyD88 BLA	TMEM16A inh	TLR9-MyD88 block	TMEM16A act	NOD2 RIPK2 PPI	GRK2 inh	TLR9-MyD88 conf	BLA counter-1	TLR9 CHO cytotox	NOD2-RIPK2 conf	BLA counter-2
CN(C)c1ccc(/C=C2\Oc3ccc(C#Cc4cccc(N)c4)cc3C2=O)cc1	nt	nt	45.0*	i	49.4*	0.0	53.3*	60.0*	3.6	70.6*	78.5*
O=C(CSc1nccn1Cc1ccccc1)Nc1ccccc1	nt	i	2.9	i	-1.7	0.0	nt	nt	nt	nt	nt
C#Cc1cccc(N2C(=O)C3C4C=CC(C3C2=O)C2C(=O)N(c3cccc(C#C)c3)C(=O)C42)c1 (centres undefined)	nt	nt	0.7	i	2.8	nt	nt	nt	nt	nt	nt
CC(C)(C)c1cc(C2=CSC3=NCCN23)cc(C(C)(C)C)c1O	nt	i	20.9*	i	23.9*	0.0	14.0	15.8	2.3	32.9*	16.6*
Cc1ccc(C2=CC(c3ccccc3)n3ncnc3N2)cc1 (centres undefined)	nt	i	40.8*	i	52.1*	3.0	8.7	5.6	-1.9	19.4	21.1*
Nc1c(C(=O)N2CCCC2)sc2nc(-c3ccccc3)ccc12	nt	i	29.6*	i	34.0*	2.0	31.8*	29.8	5.5	51.8*	60.8*
Cc1ccccc1NC(=O)/C=C/c1ccc([N+](=O)[O-])s1	19.2	i	27.0*	i	39.1*	0.0	28.3*	21.5	95.9*	37.5*	41.1*
O=C(Nc1cccc(Cl)c1)c1ccncc1	-8.9	i	-3.3	i	-4.9	1.0	nt	nt	nt	nt	nt
Cc1ccc(C(=O)Nc2nnc(S(=O)(=O)Nc3ccccc3C)s2)cc1C	nt	i	3.6	i	5.4	0.0	nt	nt	nt	nt	nt
COc1ccc(Cl)c2sc(N(CCN(C)C)C(=O)C3=COCCO3)nc12	nt	nt	-2.7	i	0.5	nt	nt	nt	nt	nt	nt
Nc1nc(Cl)cc(N2CCCC2)n1	-8.1	i	-7.6	i	-0.7	0.0	nt	nt	nt	nt	nt
CCOC(=O)Cc1c(-c2cccc(Br)c2)nc2c3ccccc3ccn12	nt	nt	nt	nt	-7.5	nt	nt	nt	nt	nt	nt
Cc1[nH]c(C)c(S(=O)(=O)N2CCN(c3cccc(Cl)c3)CC2)c1C(=O)N1CCCC1	nt	i	-24.3	i	6.0	2.0	nt	nt	nt	nt	nt
N#Cc1c([N+](=O)[O-])cc([N+](=O)[O-])cc1S(=O)(=O)Cc1ccccc1	nt	nt	46.3*	i	86.4*	2.0	40.1*	23.4	98.2*	92.2*	33.7*
O=C(Nc1ccc(OC(F)(F)F)cc1)c1[nH]ncc1[N+](=O)[O-]	0.5	i	24.5*	i	25.1*	0.0	2.1	8.3	9.2	19.9	6.0
CC1(C(=O)NCc2ccccc2)CN(S(C)(=O)=O)CC(=O)N1Cc1cccs1 (centres undefined)	nt	nt	nt	nt	-13.7	nt	nt	nt	nt	nt	nt
Nc1cccc2c1C(=O)N(Cc1cccc(Cl)c1)C2=O	19.7	i	21.2*	i	35.1*	0.0	16.6	19.8	3.5	31.9*	44.9*
Cc1ccc(C2C=C(c3ccc4c(c3)OCO4)Nc3ncnn32)cc1 (centres undefined)	-5.2	i	31.5*	i	42.1*	2.0	10.5	12.8	2.5	34.1*	41.6*
